Test results published in PubChem BioAssay (Tox21).
Results filed as inconclusive are left out. Active and inactive are the calls of the source. Unless noted, the call rests on the fitted dose curve; in most records, active means well fitted curve in the direction sought with a large enough effect in the repeat runs; inconclusive means weak or mixed curves; inactive means no such curve, though single readings can be large; an effect the other way counts as inactive or inconclusive.

Assays:
[1] = qHTS assay for small molecule agonists of the p53 signaling pathway (AID 651631; calls by dose curve; further: nearly all actives have a fitted effect of over 15% in size; further: potency means the concentration at half of the fitted maximal effect)
Summary of the method: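 HCT-116 cells carrying a beta-lactamase reporter under p53 response elements were dosed with compound for 16 h at 37 °C. LiveBLAzer B/G FRET substrate was then added for 2 h at room temperature, and fluorescence intensity was read to detect pathway agonism.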

[2] = qHTS assay for small molecules that induce genotoxicity in human embryonic kidney cells expressing luciferase-tagged ATAD5 (AID 651632); further: nearly all actives have a fitted effect of over 15% in size
Summary of the method: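 Test compounds were delivered by pin tool onto HEK293T reporter cells (2,000/well) expressing ATAD5 fused to luciferase. After 16 hr at 37C, 5% CO2, Amplite was added for 30 min at room temperature and luminescence was measured.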

[3] = qHTS assay for small molecules that induce genotoxicity in human embryonic kidney cells expressing luciferase-tagged ATAD5 - cell viability (AID 651634; calls by dose curve; further: nearly all actives have a fitted effect of over 25% in size; further: potency means the concentration at half of the fitted maximal effect)
Summary of the method: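 Quantitative high-throughput format. HEK293T cells expressing ATAD5 fused to luciferase were plated at 2,000 cells/well and treated 15.5 hr with compound versus DMSO. Viability was determined by fluorescent live-cell protease substrate, 30 min at 37C.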

[4] = qHTS assay for small molecule disruptors of the mitochondrial membrane potential - cell viability (AID 720634; calls by dose curve; further: nearly all actives have a fitted effect of over 20% in size; further: potency means the concentration at half of the fitted maximal effect)
Summary of the method: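 Same-well counter-screen: following the MMP dye addition, CellTiter-Glo was added to 1 hr compound-treated HepG2 cells and luminescence read after 30 min at room temperature.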

[5] = qHTS assay for small molecule disruptors of the mitochondrial membrane potential (AID 720635); further: potency means the concentration at half of the fitted maximal effect
Summary of the method: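 HepG2 cells (2,000/well) attached overnight at 37C, then took compound for 1 hr at 37C, 5% CO2. Mito-MPS dye was added for 30 min; fluorescence was read at 490/535 nm (monomers) and 540/590 nm (aggregates).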

[6] = qHTS assay to test for compound auto fluorescence at 590 nm (red) in HepG2 cells (AID 720674)
Summary of the method: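 Rose Bengal sodium served as the red fluorophore standard. HepG2 monolayers (overnight attachment, MEM with 10% FBS) were exposed to test compounds for 1 hr at 37 C and read at Ex 540/Em 590 nm.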

[7] = qHTS assay to test for compound auto fluorescence at 535 nm (green) in HepG2 cells (AID 720675)
[8] = qHTS assay to test for compound auto fluorescence at 460 nm (blue) in HEK293 cells (AID 720678)
Summary of the method: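 Cells were seeded and left to adhere for 4-5 hr at 37C. Compounds were then pin-transferred. After an overnight incubation at 37C under 5% CO2, intrinsic fluorescence at 405/460 nm was measured and referenced to triamterene.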

[9] = qHTS assay to test for compound auto fluorescence at 590 nm (red) in HEK293 cells (AID 720679)
Summary of the method: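 Each well held 2,000 HEK293 cells in medium containing 10% dialyzed FBS. Following 4-5 hr attachment at 37C, 23 nL test compound or DMSO was added; plates sat overnight, and red fluorescence (540/590nm) was recorded.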

[10] = qHTS assay to test for compound auto fluorescence at 535 nm (green) in HEK293 cells (AID 720680)
[11] = qHTS assay to test for compound auto fluorescence at 460 nm (blue) in HEK293 cell free culture (AID 720681)
Summary of the method: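 Test compounds were pinned into cell-free culture medium (DMEM with 10% FBS) and fluorescence was read directly at Ex/Em 405/460 nm. Signals were expressed as fluorescence equivalents of triamterene, with DMSO vehicle as control.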

[12] = qHTS assay to test for compound auto fluorescence at 535 nm (green) in HEK293 cell free culture (AID 720682)
Summary of the method: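 Green-label autofluorescence (485 nm excitation, 535 nm emission) measured on compound added to cell-free culture medium (DMEM, 10% FBS). Output is expressed relative to fluorescein.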

[13] = qHTS assay to test for compound auto fluorescence at 590 nm (red) in HEK293 cell free culture (AID 720683)
Summary of the method: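 Tox21 10K library compounds were pinned into cell-free DMEM with 10% FBS and fluorescence was read at excitation 540 nm. Activity is expressed as Rose Bengal sodium equivalency.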

[14] = qHTS assay to test for compound auto fluorescence at 460 nm (blue) in HepG2 cell free culture (AID 720685)
Summary of the method: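 Cell-free plates of MEM plus 10% FBS received 23 nL compound or DMSO vehicle; blue-channel (405/460 nm) intensity scored against triamterene as reference fluorophore.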

[15] = qHTS assay to test for compound auto fluorescence at 535 nm (green) in HepG2 cell free culture (AID 720686)
[16] = qHTS assay to test for compound auto fluorescence at 460 nm (blue) in HepG2 cells (AID 720687)
Summary of the method: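 Cells (2,000/well in MEM with 10% FBS) attached overnight at 37 C, then were exposed to compound or DMSO for 1 hr at 37 C, 5% CO2. Fluorescence read at Ex/Em 405/460 nm, expressed as triamterene-equivalent signal.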

[17] = qHTS assay for small molecule agonists of the p53 signaling pathway - cell viability (AID 651633; calls by dose curve;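 further: p53RE-bla HCT reporter cells with a stable beta-lactamase p53 reporter; series mostly up to about 83 µM; nearly all actives have a fitted effect of over 30% in size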)
Summary of the method: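 p53RE-bla cells, seeded at 4,000 per well and rested 5 h at 37 C/5% CO2, received compounds in DMSO for 16 h at 37 C. CellTiter-Glo was then added, and luminescence was read after 30 min at room temperature to gauge cytotoxicity.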

[18] = qHTS assay to test for compound auto fluorescence at 590 nm (red) in HepG2 cell free culture (AID 720684)
Summary of the method: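 Readout: intrinsic compound fluorescence at 590 nm emission after 540 nm excitation, scaled to Rose Bengal sodium. Matrix was cell-free MEM with 10% FBS; DMSO vehicle wells served as control.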

[19] = biological target: Glucocorticoid receptor (Homo sapiens) (UniProt P04150); assay: qHTS assay to identify small molecule agonists of the glucocorticoid receptor (GR) signaling pathway (AID 720691; active means well fitted activation curve with a large enough effect in the signal ratio in the repeat runs, not every such curve was filed as active; the % refers to the signal ratio)
Chain of Glucocorticoid receptor (Homo sapiens) (P04150 whole entry, looked up): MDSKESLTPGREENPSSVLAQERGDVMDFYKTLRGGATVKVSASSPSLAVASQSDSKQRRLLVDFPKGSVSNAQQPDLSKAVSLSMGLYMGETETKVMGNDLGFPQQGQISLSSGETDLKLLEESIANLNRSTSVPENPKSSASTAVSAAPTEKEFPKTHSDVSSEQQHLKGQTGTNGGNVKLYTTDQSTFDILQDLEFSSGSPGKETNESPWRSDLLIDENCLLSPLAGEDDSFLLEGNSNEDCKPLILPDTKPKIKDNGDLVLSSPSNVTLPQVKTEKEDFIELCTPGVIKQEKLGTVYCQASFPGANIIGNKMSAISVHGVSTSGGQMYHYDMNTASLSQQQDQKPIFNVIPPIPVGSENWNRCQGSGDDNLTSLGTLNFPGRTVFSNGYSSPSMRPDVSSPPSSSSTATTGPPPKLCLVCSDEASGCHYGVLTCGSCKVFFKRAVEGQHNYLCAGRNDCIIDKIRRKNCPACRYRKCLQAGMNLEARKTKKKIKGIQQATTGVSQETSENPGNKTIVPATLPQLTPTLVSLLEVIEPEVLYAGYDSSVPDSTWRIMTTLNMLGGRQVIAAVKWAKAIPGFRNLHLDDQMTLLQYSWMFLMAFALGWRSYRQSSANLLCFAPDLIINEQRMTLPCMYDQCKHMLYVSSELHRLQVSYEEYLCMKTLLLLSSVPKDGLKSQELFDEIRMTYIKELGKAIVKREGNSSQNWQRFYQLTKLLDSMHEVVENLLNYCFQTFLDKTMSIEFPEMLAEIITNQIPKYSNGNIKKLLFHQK
Summary of the method: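 A HeLa cervical cancer line expressing GR and a glucocorticoid response element-driven beta-lactamase gene is treated with compounds for 18 h; LiveBLAzer B/G FRET substrate is then applied and fluorescence read.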

[20] = biological target: Glucocorticoid receptor (Homo sapiens) (UniProt P04150); assay: qHTS assay to identify small molecule antagonists of the glucocorticoid receptor (GR) signaling pathway (AID 720692; active means well fitted inhibition curve with a large enough effect in the signal ratio in the repeat runs, not every such curve was filed as active; the % refers to the signal ratio)
Summary of the method: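 GRE-bla HeLa line, dex-stimulated (5 nM final). Compound exposure 18 h, 37 C. Beta-lactamase FRET read after 2 h RT substrate.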

Measured: Potency

CN1C(=O)N(c2ccccc2Br)Cc2cnc(Nc3ccc4c(c3)OCC(CO)O4)nc21 (stereo not given)
active: [1] 19.3 µM | [3] 54.5 µM | [4] 48.6 µM | [5] 24.3 µM
inactive: [2] | [6] | [7] | [8] | [9] | [10] | [11] | [12] | [13] | [14] | [15] | [16]

O=C=Nc1ccc(Cl)c(Cl)c1
active: [5] 7.57 µM
inactive: [1] | [17] | [7] | [8] | [9] | [10] | [11] | [12] | [13] | [18] | [15] | [16]

C=CC(=O)[O-].C=CC(=O)[O-].[Zn+2]
inactive: [1] | [17] | [3] | [4] | [6] | [7] | [8] | [9] | [10] | [11] | [12] | [13] | [18] | [14] | [15] | [16] | [19]

CO/N=C(/C(=O)N[C@@H]1C(=O)N2C(C(=O)O)=C(COC(N)=O)CS[C@H]12)c1ccco1
inactive: [1] | [2] | [3] | [4] | [5] | [6] | [7] | [8] | [9] | [10] | [11] | [12] | [13] | [18] | [14] | [15] | [19]

Nc1ncnc2c1ncn2[C@H]1CC[C@@H](CO)O1
inactive: [1] | [2] | [3] | [4] | [5] | [6] | [7] | [8] | [9] | [10] | [11] | [12] | [13] | [18] | [14] | [15] | [16]

O=c1[nH]ncc2ccccc12
inactive: [1] | [2] | [3] | [4] | [6] | [7] | [8] | [9] | [10] | [11] | [12] | [13] | [18] | [14] | [15] | [16] | [19] | [20]

CC(C)(O)c1ccc(CNC(=O)c2cccnc2Oc2ccc3nonc3c2)cc1
inactive: [1] | [2] | [3] | [5] | [6] | [7] | [9] | [10] | [11] | [12] | [13] | [18] | [14] | [15] | [16] | [19]

O=C1c2ccccc2C(=O)c2c(O)c(O)cc(O)c21
active: [5] 27.3 µM
inactive: [1] | [2] | [17] | [4] | [6] | [7] | [8] | [9] | [10] | [11] | [12] | [18] | [14] | [15] | [19]

NCCNCCO
inactive: [1] | [2] | [3] | [4] | [5] | [7] | [8] | [9] | [10] | [11] | [12] | [13] | [15] | [16] | [20]
